Compound activity from PubChem.
MITF inh – blocks human microphthalmia-associated transcription factor; O75030; inhibition, % at 2.6 µM; 650,000 compounds, 0.91% hits; AID 1259374; AlphaScreen MITF homodimerization, bead proximity signal; in the data active = inhibition above about 50%;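 note: 0% = vehicle wells with protein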
GPR151 ag – human GPR151 activation. Q8TDV0. PathHunter beta-arrestin GPR151 cells, luminescence. activation, % at 11.2 µM. 650,000 compounds, 1% hits; in the data active = activation above about 4.9%;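 note: 0% = median of compound wells and 100% = cells with positive control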
Target sequence (Q8TDV0 whole entry, looked up): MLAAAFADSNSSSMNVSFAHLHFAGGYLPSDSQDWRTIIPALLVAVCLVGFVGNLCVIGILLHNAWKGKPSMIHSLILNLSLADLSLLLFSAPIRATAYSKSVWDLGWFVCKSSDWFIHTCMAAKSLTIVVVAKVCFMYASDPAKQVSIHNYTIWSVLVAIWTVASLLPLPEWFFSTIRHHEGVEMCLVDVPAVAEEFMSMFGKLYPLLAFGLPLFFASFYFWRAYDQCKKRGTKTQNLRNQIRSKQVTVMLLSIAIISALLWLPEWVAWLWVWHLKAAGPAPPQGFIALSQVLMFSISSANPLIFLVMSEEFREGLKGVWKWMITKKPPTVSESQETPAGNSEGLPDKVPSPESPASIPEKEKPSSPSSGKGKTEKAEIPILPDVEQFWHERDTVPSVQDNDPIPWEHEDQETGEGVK
FBW7 activator – human FBW7 E3 ligase activation, primary screen | normalized activity (activation), % at 26.1 µM | AlphaScreen FBW7–phospho-cyclin E peptide binding, activator screen | 650,000 compounds, 0.13% hits | Q969H0; in the data active = normalized activity above about 1.9%;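 note: purified mutant Fbw7 with reduced substrate affinity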
TEAD-YAP block – TEAD-YAP interaction inhibition; HEK-TIYL cells, TEAD-Gal4/YAP UAS-luciferase luminescence; inhibition, % at 9.12 µM; 640,000 compounds, 1.4% hits; AID 1259422; in the data active = inhibition above about 32%;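 note: 0% = median of test compound wells and 100% = reference inhibitor wells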
GPR151 conf act – confirmation of human GPR151 activators; shares compounds with GPR151 ag; GPR151 PathHunter beta-arrestin cells, luminescence, 90 min; % of EA-reagent control over plate median; activation, % at 11.2 µM; 6,700 tested, under 10 active; AID 1508609;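 active = mean percent activation across replicates above the confirmation screen cutoff of 4.91%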
GPR119 counter – GPR119 activation, counter-screen for GPR151 activators | shares compounds with GPR151 ag | GPR119 PathHunter beta-arrestin cells, luminescence, 90 min; 0 = compound-well median, 100 = enzyme-acceptor control | activation, % at 11.2 µM | 6,700 compounds, 0.3% hits | AID 1508611;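 active = mean percent activation in the counterscreen above 29.09%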;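 note: counterscreen on off-target GPR119 to flag nonselective hits from the GPR151 activator screen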
* hit, by the source's call; . = no result shown. A selection: hits, their analogues and other compounds. The true share with any hit is near 3.4%.

SMILES	MITF inh	GPR151 ag	FBW7 activator	TEAD-YAP block	GPR151 conf act	GPR119 counter
O=C(Cn1nnc(-c2ccccc2Cl)n1)Nc1ccccc1Cl	2	4.9*	0	9	1	-2
COCCNC(=O)/C(C#N)=C/c1c(Oc2cccc(C)c2)nc2c(C)cccn2c1=O	0	6.1*	0	4	1	1
CS(=O)(=O)N(Cc1ccccc1Cl)c1ccccc1	-2	-2	0	-4	.	.
Cc1ccc(C2C(C#N)=C(N)N(N(C)C)C3=C2C(=O)CC(c2ccccc2)C3)cc1 (centres undefined)	7	2	0	3	.	.
Cc1sc2nc(Cc3ccccc3)n(C3CCN(C(=O)c4ccco4)CC3)c(=O)c2c1C	6	1	0	-6	.	.
NS(=O)(=O)c1ccc(NC(=O)COc2ncnc3scc(-c4ccccc4)c23)cc1	-12	5.5*	0	-4	-1	2
Cc1ccc(CN2CCN(C(=O)c3ccccc3)CC2)cc1	47	0	0	-2	.	.
COc1cc(/C(C)=N/NC(=O)c2ccccn2)ccc1O	14	-4	1	-7	.	.
O=S(=O)(c1ccc2oc(-c3ccc(Cl)cc3)nc2c1)c1ccc2oc(-c3ccc(Cl)cc3)nc2c1	11	5.7*	0	4	1	-1
NC(=O)CSc1nnc(-c2cccnc2)n1-c1cccc(C(F)(F)F)c1	5	-1	0	10	.	.
COc1ccc(OCC(=O)Nc2ccc3oc(=O)ccc3c2)cc1	-1	5.8*	0	10	0	9
COc1ccc(Nc2nc(=S)[nH]c3cc(OC)c(OC)cc23)cc1OC	3	6.6*	0	8	0	9
Cc1nnsc1C(=O)N1CCC[C@@H]2CN(CCCc3ccccc3)CC[C@@H]21	-6	0	0	-5	.	.
COc1cccc(OC)c1C(=O)N=c1sc2cc(F)ccc2n1C	11	2	0	9	.	.
COC(=O)c1c(C)[nH]c(C(=O)COC(=O)CCc2ccc(OC)c(OC)c2)c1C	6	5.7*	0	5	0	4
COc1ccc(OC)c(C(C)NC(=O)c2ccc(F)cc2)c1 (centres undefined)	26	5.4*	0	5	0	-3
O=C(NCCc1ccccc1)C(F)(F)C(F)F	6	19*	0	0	0	1
CCOC(=O)C(NC(C)=O)C(O)c1ccccc1[N+](=O)[O-] (centres undefined)	2	0	0	7	.	.
O=S(=O)(c1ccccc1)N1N=C(c2ccccc2)CC1c1ccco1 (centres undefined)	10	5.4*	0	20	0	-2
CCOC(=O)C1=C(C)OC(N)=C(C#N)C1c1ccc(F)c(Br)c1 (centres undefined)	27	9.6*	1	3	0	9
Cc1ccc(C)c(NC(=O)CN(C)C(=O)Cn2ccsc2=N)c1	-1	0	0	7	.	.
O=C(Cn1nnc(-c2ccccc2Cl)n1)Nc1ccccc1C(F)(F)F	-11	2	0	-7	.	.
O=C(C1CN(Cc2ccc3c(c2)OCO3)CCN1C(=O)c1ccco1)N1CCOCC1 (centres undefined)	3	-1	0	-6	.	.
CCOc1ccc(C(=O)C(C)Sc2nc(C)cc(=O)[nH]2)cc1 (centres undefined)	-2	5.1*	0	-7	1	9
CCC[C@@H]1NC(=O)[C@@H]2C[C@H](NCc3cc4ccccc4s3)CN2C1=O	10	5.6*	0	1	0	13
SMILES	MITF inh	GPR151 ag	FBW7 activator	TEAD-YAP block	GPR151 conf act	GPR119 counter
C#CCNc1cc(-c2ccccc2)nc2ncnn12	-1	7.1*	0	0	0	-3
CC(C)c1ccc(-c2nn(-c3ccccc3)c(=O)c3ccccc23)cc1	-6	5.2*	0	2	1	-5
CC1CCN(S(=O)(=O)c2ccc(C(=O)Nc3nc(-c4ccncc4)cs3)cc2)CC1	-9	4.9*	0	-10	0	10
COc1ccc(CC(=O)N2CCN=C2SCc2ccccc2)cc1	-5	0	0	-11	.	.
O=C(Cn1c(=O)oc2cc(S(=O)(=O)N3CCCC3)ccc21)NCc1cccnc1	-3	0	0	4	.	.
CC(C)c1nnc(C2CCN(C(=O)NCc3ccccc3)CC2)o1	-2	-1	1	5	.	.
CC(=O)c1cccc(NC(=O)Cc2noc3ccccc23)c1	1	-1	2	-19	.	.
COc1ccc(CCc2nnc(CCC(=O)NCCc3ccccc3F)o2)cc1	1	6.5*	0	-4	0	-4
Cc1cc(C)cc(NC(=O)CSc2cn(C)c3ccccc23)c1	6	4	0	7	.	.
CSCCC(=O)NCC1Cc2c(F)ccc(-c3nc(C)cnc3C)c2O1 (centres undefined)	-1	1	0	-10	.	.
OCCNc1ncnc2scc(-c3ccccc3)c12	20	0	1	19	.	.
COc1ccc(Cl)cc1N1CC(C(=O)Nc2c(C)cccc2C)CC1=O (centres undefined)	-2	8.3*	0	-1	0	3
CC1CCC(C(C)C)C(OC(=O)CSc2cccc[n+]2[O-])C1 (centres undefined)	-10	4.9*	0	-13	-1	-5
O=C(NCc1ccccc1)C(=O)NC1CCCCCC1	7	-1	0	-24	.	.
CC(C)NC(=O)Cn1nc2c3ccccc3nc(C3CC3)n2c1=O	4	2	0	-1	.	.
CC(C)CCN(Cc1cc([N+](=O)[O-])cc2c1OCOC2)S(=O)(=O)c1ccccc1F	8	2	0	-5	.	.
CC1CCCC(NS(=O)(=O)c2cc3c(cc2Cl)NC(=O)CO3)C1C (centres undefined)	14	7.8*	0	4	0	6
COCCCn1c(-c2ccc(F)cc2)nc2c(c(=O)c3ccccc3n2C)c1=O	16	5.9*	1	0	0	-5
O=C(Nc1cc(Cl)ccc1O)C1CC(c2ccccc2O)=NO1 (centres undefined)	-4	0	0	2	.	.
CCOC(=O)N1CCN(c2cc(N3CCN(C)CC3)c(F)cc2[N+](=O)[O-])CC1	19	8.3*	0	5	0	-2
Cc1cc(=O)[nH]c(SC(C)C(=O)Nc2cccc(Cl)c2)n1 (centres undefined)	-24	8.7*	0	-14	-1	-4
CCOc1ccc(NC(=O)CN2CCN(S(=O)(=O)c3cccc([N+](=O)[O-])c3)CC2)cc1	-8	-3	0	9	.	.
CCOc1ccc(CN2CCN(c3ccccn3)CC2)cc1	25	0	0	11	.	.
CCn1c(SCC(=O)Nc2c(C)cccc2C)nnc1-c1ccc2[nH]c(C)c(C)c2c1	-6	0	0	-2	.	.
O=C(Nn1c(SCc2ccc([N+](=O)[O-])cc2)nc2ccsc2c1=O)c1ccccc1	-2	-2	0	-9	.	.
Cc1ccc(CN2CCN(Cc3nc4ccccc4n3C)CC2CCO)cc1 (centres undefined)	14	19*	0	-2	0	2
COc1ccc(CNC(=O)CCCc2nc3ccccc3c(=O)[nH]2)cc1	-3	6.3*	0	-2	1	6
COc1ccccc1N(CC(=O)N(C)C)S(C)(=O)=O	16	6.1*	0	8	1	17
